# Measured values from PubChem BioAssay (NCI).
# Compounds without any hit were thinned out: in the full panel of roughly 83,000, 20% have a hit.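 Activity criterion: percent growth below 10, measured after cells in 96-well plates were exposed to a single compound concentration for 48 hours.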 Values without a mark were called inactive. The source made the active and inactive calls.
# Legend:
# Test in all cases: NCI-60 one-dose screen, 48 h (100 = growth as untreated, 0 = no growth, -100 = all killed)
# Details in all cases: 10 µM unless noted
# [1] = tested on: SK-MEL-2 melanoma
# [2] = tested on: EKVX NSCLC
# [3] = tested on: SN12C renal
# [4] = tested on: UO-31 renal
# [5] = tested on: TK-10 renal
# [6] = tested on: ACHN renal
# [7] = tested on: CAKI-1 renal
# [8] = tested on: A498 renal
# [9] = tested on: CCRF-CEM leukemia
# [10] = tested on: MOLT-4 leukemia
SMILES,growth [1],growth [2],growth [3],growth [4],growth [5],growth [6],growth [7],growth [8],growth [9],growth [10]
O=C(CCCCCCCCC(=O)N/N=C\c1cc(Cl)ccc1O)N/N=C\c1cc(Cl)ccc1O,18.6%,54.7%,28.7%,19%,45.7%,9.47% (active),11.6%,73.4%,12.1%,15.3%
CCOC(=O)C1=C(c2ccccc2)N=c2s/c(=C/c3ccc(Br)cc3)c(=O)n2C1c1ccc(O)cc1 (stereo not given),95.9%,76.8%,85.2%,78.5%,91.7%,104%,62.2%,73.2%,83%,68%
NC(=O)OCCn1cc(-c2nc(-c3c[nH]c4ncccc34)cs2)c2ccccc21,2.38% (active),42.1%,49.1%,34.1%,62.3%,38%,34.5%,-11.7% (active),21.7%,19.6%
CCN(CC)CCN(CCN(CC)CC)c1ccccc1,106%,97.2%,78.5%,66.4%,102%,95.7%,86.6%,94.5%,93.3%,89.8%
CC1(C)CC[C@]2(C(=O)O)CC[C@]3(C)C(=CC[C@@H]4[C@@]5(C)C[C@@H](Cc6cn([C@@H]7O[C@H](CO)[C@@H](O)[C@H](O)[C@H]7O)nn6)[C@H](O)C(C)(C)[C@@H]5CC[C@]43C)[C@@H]2C1,113%,99.4%,99.7%,96.3%,93.6%,100%,98.3%,98.8%,96.4%,83.4%
COc1cc2nc(Nc3cccc(F)c3)nc(Nc3cc(C)[nH]n3)c2cc1OC,-68.2% [20 µM] (active),-67.4% [20 µM] (active),-94.3% [20 µM] (active),-98.7% [20 µM] (active),-71% [20 µM] (active),-97.1% [20 µM] (active),-97.7% [20 µM] (active),-83% [20 µM] (active),-19.7% [20 µM] (active),-40.8% [20 µM] (active)
CC(C)=CC(=O)N[C@@H]1CC2CCC3C(CC[C@@]4(C)C3CC[C@@H]4C(C)N(C)C)[C@@]2(C)C[C@@H]1O (stereo not given in full),124%,32.9%,71.3%,10.1%,84.5%,69.6%,76.6%,67.2%,30%,-7.31% (active)
CC(C)(C)C(=O)/C=C/c1ccc([N+](=O)[O-])cc1,89.2%,89.3%,92.1%,76.5%,91.4%,57.3%,96.1%,91%,44.3%,75.4%
CC(C)c1ccc(C(=O)Nc2sc3cc(O)ccc3c2C#N)cc1,47.6%,52.9%,34.2%,25.1%,63.4%,47.3%,39.6%,-0.765% (active),12.3%,18.3%
O=C1NC(=C(Cl)Cl)/C(=N/S(=O)(=O)N2CCCCC2)N1,40.7%,-23.9% (active),23.5%,39.7%,13.9%,26.8%,46%,132%,-63.3% (active),-48.7% (active)
O=C(CN1CCN(c2cc3c(cc2F)c(=O)c(C(=O)O)cn3C2CC2)CC1)N/N=C/c1ccncc1,105%,98.3%,106%,90.6%,91.6%,99.6%,93.8%,96.4%,94%,101%
CCCCCCCC/C=C\CCCCCCCCOc1ccccc1CC(=O)NCC[N+]1(C)CCCCC1,88.2%,93.4%,43.2%,94.8%,75.8%,110%,81.9%,94.6%,23.1%,20.5%
O=C(CCCCCCN1CC(=O)N2[C@@H](C3CCCCC3)c3[nH]c4ccccc4c3C[C@H]2C1=O)NO,69.2%,77.7%,-97.1% (active),84.8%,48.5%,88.7%,70.8%,82.1%,26.5%,10.3%
C#Cc1cccc(Oc2ccc(NC(=O)CCl)cc2)c1,61.8% [8.25 µM],82.3% [8.25 µM],37.6% [8.25 µM],52.8% [8.25 µM],93% [8.25 µM],70.1% [8.25 µM],36.9% [8.25 µM],102% [8.25 µM],2.35% [8.25 µM] (active),0.835% [8.25 µM] (active)
CN1CCCc2cc(/C=C3/SC(=S)N(CCc4ccc(O)cc4)C3=O)ccc21,98%,93.7%,77.3%,52.4%,114%,87.3%,58.8%,73.5%,14.8%,51%
CCN(CC)CCCNCc1cc(-c2ccccc2)nc2cc(Cl)ccc12,-61.9% (active),80.9%,38.2%,11%,42.8%,66.2%,50.5%,22.3%,10.4%,13.6%
